The text below walks through data of PubChem BioAssay (NCI).

Among the test systems are SR leukemia; RPMI-8226 leukemia; OVCAR-8 ovarian; OVCAR-5 ovarian; OVCAR-4 ovarian; SK-OV-3 ovarian; IGROV1 ovarian; HS 578T breast; NCI/ADR-RES ovarian; OVCAR-3 ovarian.
What all share (experiment): NCI-60 one-dose screen, 48 h (100 = growth as untreated, 0 = no growth, -100 = all killed)
Common to all, as to settings: 10 µM unless noted

The panel holds about 83,000 compounds, 20% with a hit somewhere; the sample as a whole holds those more often.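 Results are percent growth after 48 hours of single-concentration exposure. 100 means growth as in untreated cells, lower positive values show inhibition; negative values down to -100 show cell death.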 A number with no mark means an inactive call. The source made the active and inactive calls. How the source made its calls: active means growth percent below 10; inactive means the rest.

`O=C(c1ccc(Cl)cc1)N1CCCCC1`: the growth with SR leukemia is 96.9%; in the assay with RPMI-8226 leukemia, 102%; in the assay on OVCAR-8 ovarian it was 106%; with OVCAR-5 ovarian, 102%; with OVCAR-4 ovarian it was 113%; with SK-OV-3 ovarian, 105%. Further, the growth in the assay on IGROV1 ovarian was 105%; with HS 578T breast it was 23.2%; in the assay on NCI/ADR-RES ovarian it was 102%.

With `CC(C)=CCC[C@@H](C)[C@H]1CC[C@@]2(C)C3=C(CC[C@]12C)[C@@]1(C)CC[C@H](O)C(C)(C)[C@@H]1CC3`, the growth with SR leukemia is 93.4%; in the assay with RPMI-8226 leukemia it was 102%; in the assay on OVCAR-8 ovarian, 102%; with OVCAR-5 ovarian, 107%; in the assay with OVCAR-4 ovarian it was 105%; with SK-OV-3 ovarian, 108%. The growth with IGROV1 ovarian is 115%; in the assay on OVCAR-3 ovarian, 122%; in the assay on NCI/ADR-RES ovarian it was 110%.

Consider `COC(CCCl)c1ccc(Cl)cc1` (stereo not given), for which the growth with SR leukemia was 90.2%; in the assay on RPMI-8226 leukemia, 100%; in the assay on OVCAR-8 ovarian, 96.9%; in the assay on OVCAR-5 ovarian it was 96.2%; in the assay with OVCAR-4 ovarian it was 108%; with SK-OV-3 ovarian, 106%. The growth in the assay on IGROV1 ovarian is 100%; in the assay with OVCAR-3 ovarian, 109%; with NCI/ADR-RES ovarian, 98.6%.

`CSc1cnc2ccccc2n1`: the growth with SR leukemia is 95.4%; in the assay on RPMI-8226 leukemia, 109%; in the assay on OVCAR-8 ovarian, 95.5%; in the assay with OVCAR-5 ovarian it was 101%; with OVCAR-4 ovarian, 115%; in the assay on SK-OV-3 ovarian, 97.2%. Moreover, the growth with IGROV1 ovarian is 104%; in the assay with HS 578T breast, 98.8%; in the assay with NCI/ADR-RES ovarian it was 103%.

Regarding `CC(=O)Nc1ncc(S(=O)(=O)c2ccc([N+](=O)[O-])cc2)s1`, the growth in the assay on SR leukemia is 96.4%; in the assay with RPMI-8226 leukemia it was 100%; in the assay with OVCAR-8 ovarian, 103%; in the assay with OVCAR-5 ovarian it was 109%; in the assay with OVCAR-4 ovarian, 102%; in the assay with SK-OV-3 ovarian it was 94%. Besides, the growth in the assay on IGROV1 ovarian is 112%; in the assay on OVCAR-3 ovarian, 120%; with NCI/ADR-RES ovarian, 118%.

With `Cc1ccc([N+](=O)[O-])c(C)n1`, the growth in the assay on SR leukemia is 106%; in the assay with RPMI-8226 leukemia it was 99.4%; with OVCAR-8 ovarian, 98.4%; in the assay on OVCAR-5 ovarian, 83.5%; in the assay with OVCAR-4 ovarian, 99.1%; in the assay with SK-OV-3 ovarian, 106%. The figures for the growth with IGROV1 ovarian, with OVCAR-3 ovarian and in the assay on NCI/ADR-RES ovarian were 95%, 107% and 115%, respectively.

Regarding `COC(=O)c1ccc([N+](=O)[O-])c(C)c1`, the growth with SR leukemia was 79.8%; with RPMI-8226 leukemia, 81.1%; with OVCAR-8 ovarian, 108%; in the assay on OVCAR-5 ovarian, 90.7%; with OVCAR-4 ovarian it was 101%; in the assay with SK-OV-3 ovarian, 106%. Further, the growth in the assay on IGROV1 ovarian was 93.1%; in the assay with OVCAR-3 ovarian it was 105%; with NCI/ADR-RES ovarian, 108%.

Consider `O=C1NCC2CCCC1C2` (stereo not given), for which the growth in the assay with SR leukemia is 110%; in the assay with RPMI-8226 leukemia, 118%; in the assay with OVCAR-8 ovarian, 99.3%; in the assay on OVCAR-5 ovarian, 107%; in the assay on OVCAR-4 ovarian, 103%; in the assay with SK-OV-3 ovarian, 110%. In addition, the growth in the assay with IGROV1 ovarian was 107%; in the assay on OVCAR-3 ovarian it was 114%; in the assay with NCI/ADR-RES ovarian it was 106%.

In the case of `Cc1ccnc(Nc2nc3ccccc3[nH]2)n1`, the growth is 97.1% with SR leukemia; 94.1% with RPMI-8226 leukemia; 106% in the assay with OVCAR-8 ovarian; 95.3% with OVCAR-5 ovarian; 109% in the assay on OVCAR-4 ovarian; 101% with SK-OV-3 ovarian. Also, the growth in the assay with IGROV1 ovarian is 97.6%; in the assay with OVCAR-3 ovarian, 132%; with NCI/ADR-RES ovarian it was 112%.

As for `CC(=O)NC(CCC(=O)c1ccccc1)C(=O)O` (stereo not given), the growth was 16.6% with SR leukemia; 91.4% in the assay with RPMI-8226 leukemia; 101% in the assay on OVCAR-8 ovarian; 98.3% in the assay with OVCAR-5 ovarian; 100% in the assay on OVCAR-4 ovarian; 87.5% with SK-OV-3 ovarian. The figures for the growth with IGROV1 ovarian, with HS 578T breast and in the assay on NCI/ADR-RES ovarian were 104%, 108% and 106%, respectively.

Regarding `Cc1onc(-c2c(F)cccc2Cl)c1-c1ncc(-c2ccc(Br)cc2)o1`, the growth is 13.7% in the assay with SR leukemia; 22.6% in the assay on RPMI-8226 leukemia; 38.3% in the assay on OVCAR-8 ovarian; 70% in the assay on OVCAR-5 ovarian; 48% in the assay on OVCAR-4 ovarian; 66.1% in the assay with SK-OV-3 ovarian. In addition, the growth in the assay on IGROV1 ovarian was 36.8%; in the assay with HS 578T breast it was 66.6%; in the assay with NCI/ADR-RES ovarian it was 31.1%.

For `Nc1ncc([N+](=O)[O-])cn1`, the growth in the assay on SR leukemia is 104%; with RPMI-8226 leukemia, 98.6%; with OVCAR-8 ovarian, 95.8%; in the assay on OVCAR-5 ovarian it was 102%; in the assay with SK-OV-3 ovarian it was 106%; in the assay on IGROV1 ovarian, 109%. The growth in the assay on OVCAR-3 ovarian was 104%; with HS 578T breast, 101%; in the assay on NCI/ADR-RES ovarian, 105%.

With `CC1(c2ccccc2)CO1` (stereo not given), the growth in the assay with SR leukemia is 104%; in the assay with RPMI-8226 leukemia it was 103%; with OVCAR-8 ovarian, 102%; in the assay on OVCAR-5 ovarian it was 97.5%; in the assay with SK-OV-3 ovarian it was 107%; in the assay on IGROV1 ovarian, 100%. The growth in the assay with OVCAR-3 ovarian is 114%; in the assay on HS 578T breast, 97.4%; in the assay on NCI/ADR-RES ovarian it was 113%.

As for `C=C(c1ccc(N(C)C)cc1)c1ccc(N(C)C)cc1`, the growth in the assay on SR leukemia was 11.8%; in the assay with RPMI-8226 leukemia, 7.06% (active); in the assay on OVCAR-8 ovarian it was -5.66% (active); with OVCAR-5 ovarian, 16%; in the assay with SK-OV-3 ovarian, 27.4%; in the assay with IGROV1 ovarian, 25.4%. In addition, the growth was -33% (active) with OVCAR-3 ovarian and -35.5% (active) in the assay with NCI/ADR-RES ovarian.
